Laboratory results reported in PubChem BioAssay (NCATS).
Values joined by “and” are separate entries in the source; they are usually repeats but may differ in a detail not shown here. Equal values may be shown once. Results filed as inconclusive are left out. Entries that show only a call come without a potency. Active and inactive are the calls of the source. Calls come from the whole dose curve; as a rule, active = well fitted curve in the direction sought with a large enough effect; inconclusive = small, poorly fitted or top-dose-only effect, or another doubt; inactive = no such curve, though single readings can be large; an effect the other way counts as inactive or inconclusive.

Tests used:
UISO = assay: qHTS assay to identify novel small-molecules to repurpose for Merkel cell carcinoma treatment (AID 1296009); conditions: MCC and control cell lines, CellTiter-Glo viability, 72 h; series mostly up to 46 µM; note: nearly all actives have a fitted effect of over 60% in size
How it was run: (§1)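 After compound transfer in DMSO, plates were kept 72 hr at 37 degree celsius. Luminescent ATP signal from CellTiter-Glo served as viability measure, normalized against DMSO and no-cell controls.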

WaGa = assay: as above; conditions: MCC and control cell lines, CellTiter-Glo viability, 72 h; series mostly up to 46 µM
How it was run: as §1

C33A = assay: Primary qHTS to identify gynecologic anti-cancer compounds using libraries of approved drugs and bioactive compounds (AID 1345084); conditions: Gynecologic cancer cell panel viability, ATPlite luminescence, 48 h; series mostly up to 57.5 µM; note: nearly all actives have a fitted effect of over 55% in size
How it was run: (§2)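 Five-concentration response, 48 h; readout is ATP-driven luciferase luminescence.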

CAOV3 = assay: as above; conditions: Gynecologic cancer cell panel viability, ATPlite luminescence, 48 h; series mostly up to 57.5 µM
How it was run: as §2

CASKI = assay: as above; conditions: Gynecologic cancer cell panel viability, ATPlite luminescence, 48 h; series mostly up to 57.5 µM
How it was run: as §2

Es-2 = assay: as above; conditions: Gynecologic cancer cell panel viability, ATPlite luminescence, 48 h; series mostly up to 57.5 µM
How it was run: as §2

HeLa = assay: as above; conditions: Gynecologic cancer cell panel viability, ATPlite luminescence, 48 h; series mostly up to 57.5 µM
How it was run: as §2

Hek293T = assay: as above; conditions: Gynecologic cancer cell panel viability, ATPlite luminescence, 48 h, control line for the selectivity index; series mostly up to 57.5 µM
How it was run: as §2

JEG-3 = assay: as above; conditions: Gynecologic cancer cell panel viability, ATPlite luminescence, 48 h; series mostly up to 57.5 µM
How it was run: as §2

OV90 = assay: as above; conditions: Gynecologic cancer cell panel viability, ATPlite luminescence, 48 h; series mostly up to 57.5 µM
How it was run: as §2
Potency is the fitted concentration of half-maximal effect.

SMILES | Potency (UISO) | Potency (WaGa) | Potency (C33A) | Potency (CAOV3) | Potency (CASKI) | Potency (Es-2) | Potency (HeLa) | Potency (Hek293T) | Potency (JEG-3) | Potency (OV90)
O=C(CBr)Nc1ccc(Cl)cc1C(=O)c1ccccc1F | inactive | inactive | inactive | inactive | inactive | inactive | inactive | inactive | inactive | inactive
CCN(CC)CCOC(=O)C(C)(c1ccccc1)c1ccccc1 | inactive | inactive | inactive | inactive | inactive | inactive | inactive | inactive | inactive | inactive
c1cc2c(c(N3CCNCC3)c1)OCCO2 | inactive | inactive | inactive | inactive | inactive | inactive | inactive | inactive | inactive | inactive
CC(C)(O)C(Cl)(Cl)Cl | inactive | inactive | inactive | inactive | inactive | inactive | inactive | inactive | inactive | inactive
CC(C)C(Br)C(=O)NC(N)=O (configuration not stated) | inactive | inactive | inactive | inactive | inactive | inactive | inactive | inactive | inactive | inactive
OC(O)C(Cl)(Cl)Cl | inactive | inactive | inactive | inactive | inactive | inactive | inactive | inactive | inactive | inactive
CCCOC(=O)Cc1ccc(OCC(=O)N(CC)CC)c(OC)c1 | inactive | inactive | inactive | inactive | inactive | inactive | inactive | inactive | inactive | inactive
CC(Cc1ccccc1)NCCCCl (configuration not stated) | inactive | inactive | inactive | inactive | inactive | inactive | inactive | inactive | inactive | inactive
CN1C[C@@H](NS(=O)(=O)N(C)C)C[C@@H]2c3cccc4c3c(cn4C)C[C@H]21 | inactive | inactive | inactive | inactive | inactive | inactive | inactive | inactive | inactive | inactive
CCOC(=O)C(c1c(O)c2ccccc2oc1=O)c1c(O)c2ccccc2oc1=O | inactive | inactive | inactive | inactive | inactive | inactive | inactive | inactive | inactive | inactive
CCN(Cc1ccc(Cl)nc1)/C(=C/[N+](=O)[O-])NC | inactive | inactive | inactive | inactive | inactive | inactive | inactive | inactive | inactive | inactive
CCc1ccc(C2CCNCC2)cc1 | inactive | inactive | inactive | inactive | inactive | inactive | inactive | inactive | inactive | inactive
CC(Cc1ccccc1)NCc1ccccc1Cl (configuration not stated) | inactive | inactive | inactive | inactive | inactive | inactive | inactive | inactive | inactive | inactive
C[C@]12CC[C@H]3[C@@H](CCC4=CC(=O)CC[C@@H]43)[C@@H]1CC[C@@H]2O | inactive | inactive | inactive | inactive | inactive | inactive | 2.24 µM (active) | inactive | inactive | inactive
C[C@H]1CNCCc2ccc(Cl)cc21 | inactive | inactive | inactive | inactive | inactive | inactive | inactive | inactive | inactive | inactive
Cc1ccc(N=CN(C)C=Nc2ccc(C)cc2C)c(C)c1 | inactive | inactive | inactive | inactive | inactive | inactive | inactive | inactive | inactive | inactive
ClC1=C(Cl)C2(Cl)C(CBr)CC1(Cl)C2(Cl)Cl (configuration not stated) | inactive | inactive | inactive | inactive | inactive | inactive | inactive | inactive | inactive | inactive
CC(CC(C(N)=O)(c1ccccc1)c1ccccc1)N(C)C (configuration not stated) | inactive | inactive | inactive | inactive | inactive | inactive | inactive | inactive | inactive | inactive
NC(=O)OCCCc1ccccc1 | inactive | inactive | inactive | inactive | inactive | inactive | inactive | inactive | inactive | inactive
CN(C)C(=O)Oc1cc(OC(=O)N(C)C)cc(C(O)CNC(C)(C)C)c1 (configuration not stated) | inactive | inactive | inactive | inactive | inactive | inactive | inactive | inactive | inactive | inactive
CC1=C2[C@H]3OC(=O)[C@@H](C)[C@@H]3CC[C@@]2(C)C=CC1=O | inactive | inactive | inactive | inactive | inactive | inactive | inactive | inactive | inactive | inactive
ClCc1cccc(Cl)c1 | inactive | inactive | inactive | inactive | inactive | inactive | inactive | inactive | inactive | inactive
CNC(C)Cc1ccccc1OC (configuration not stated) | inactive | inactive | inactive | inactive | inactive | inactive | inactive | inactive | inactive | inactive
O=c1n(Cl)c(=O)n(Cl)c(=O)n1Cl | inactive | inactive | inactive | inactive | inactive | inactive | inactive | inactive | inactive | inactive
NC(=O)CN1CCCC1=O | inactive | inactive | inactive | inactive | inactive | inactive | inactive | inactive | inactive | inactive

SMILES | Potency (UISO) | Potency (WaGa) | Potency (C33A) | Potency (CAOV3) | Potency (CASKI) | Potency (Es-2) | Potency (HeLa) | Potency (Hek293T) | Potency (JEG-3) | Potency (OV90)
Cc1ccc([N+](=O)[O-])[c]2c1[O][Hg]2 | 335 nM (active) | 0.335 µM (active) | 4.47 µM (active) | 6.31 µM (active) | 7.94 µM (active) | 5.62 µM (active) | 20 µM (active) | 5.62 µM (active) | 3.55 µM (active) | 12.6 µM (active)
COc1ccc(OC)c(CC(C)N)c1 (configuration not stated) | inactive | inactive | inactive | inactive | inactive | inactive | inactive | inactive | inactive | inactive
CN(C)CCc1c[nH]c2ccccc12 | inactive | inactive | inactive | inactive | inactive | inactive | inactive | inactive | inactive | inactive
CCN1CCCC1CNC(=O)C(O)(c1ccccc1)c1ccccc1 (configuration not stated) | inactive | inactive | inactive | inactive | inactive | inactive | inactive | inactive | inactive | inactive
CCC1(c2ccccc2)CCC(=O)NC1=O (configuration not stated) | inactive | inactive | inactive | inactive | inactive | inactive | inactive | inactive | inactive | inactive
CC(C)NCC(O)c1ccc(N)c(C#N)c1 (configuration not stated) | inactive | inactive | inactive | inactive | inactive | inactive | inactive | inactive | inactive | inactive
CCOC(=O)NC(C)(C)Cc1ccc(Cl)cc1 | inactive | inactive | inactive | inactive | inactive | inactive | inactive | inactive | inactive | inactive
CCC1(CC)C(=O)NC(=O)NC1=O | inactive | inactive | inactive | inactive | inactive | inactive | inactive | – | inactive | inactive
CN1[C@@H]2CC[C@H]1CC(OC(=O)c1cc(Cl)cc(Cl)c1)C2 (some centres not stated) | inactive | inactive | inactive | – | inactive | inactive | inactive | – | inactive | –
CC#C[C@]1(O)CC[C@H]2[C@@H]3C[C@H](C)C4=CC(=O)CC[C@]4(C)[C@H]3CC[C@@]21C | inactive | – | inactive | inactive | inactive | inactive | 6.31 µM (active) | inactive | – | –
Oc1ccc2[nH]cc(CCCCN3CC=C(c4ccccc4)CC3)c2c1 | 8410 nM (active) | 2.99 µM (active) | inactive | – | inactive | inactive | inactive | – | inactive | inactive
COc1ccc(CN2CCNCC2)c(OC)c1OC | inactive | inactive | inactive | – | inactive | inactive | inactive | inactive | inactive | inactive
CCC(=O)O[C@H]1CC[C@H]2[C@@H]3CCC4=CC(=O)CC[C@]4(C)[C@H]3CC[C@]12C | inactive | – | inactive | inactive | inactive | inactive | 3.55 µM (active) | inactive | inactive | –
CN1C(=O)CN=C(c2ccccc2)c2cc(Cl)ccc21 | inactive | inactive | inactive | – | inactive | inactive | inactive | inactive | inactive | inactive
Cc1nc2ccccc2c(=O)n1-c1ccccc1Cl | inactive | inactive | inactive | inactive | – | inactive | inactive | inactive | inactive | inactive
CC(C)=CCN1CC[C@@]2(C)c3cc(O)ccc3C[C@@H]1[C@@H]2C | inactive | – | inactive | inactive | inactive | 28.2 µM (active) | inactive | inactive | inactive | –
O=C(O)Cc1ccccc1 | inactive | inactive | inactive | – | inactive | inactive | inactive | inactive | inactive | –
O=C(CCCN1CCC(n2c(=O)[nH]c3ccccc32)CC1)c1ccc(F)cc1 | inactive | inactive | inactive | inactive | – | inactive | inactive | inactive | inactive | inactive
O=C(NC(=O)c1c(F)cccc1F)Nc1cc(Cl)c(OC(F)(F)C(F)C(F)(F)F)cc1Cl (configuration not stated) | inactive | inactive | inactive | inactive | inactive | inactive | inactive | – | inactive | inactive
CNC(=O)NC(O)C(Cl)(Cl)Cl (configuration not stated) | inactive | inactive | inactive | inactive | inactive | inactive | inactive | – | inactive | inactive
CCCCCCCCC(=O)NCc1ccc(O)c(OC)c1 | inactive | inactive | – | inactive | inactive | – | inactive | inactive | inactive | inactive
C[C@@H]1C[C@@H]([C@H](O)CC2CC(=O)NC(=O)C2)C(=O)[C@@H](C)C1 | 1.06 µM (active) and 1.18 µM (active) | 5.9 µM (active) | – | 25.1 µM (active) | – | 0.794 µM (active) | – | 0.501 µM (active) | inactive | 0.631 µM (active)
CC[C@H]1C[C@H]2[C@@H]3CCC4=CC(=O)CC[C@@H]4[C@H]3CC[C@]2(C)[C@H]1O | inactive | inactive | – | – | inactive | inactive | – | – | inactive | inactive
O=C(N[C@H]1N=C(c2ccccc2F)c2cccc3c2N(CC3)C1=O)c1cc2ccccc2[nH]1 | inactive | inactive | – | inactive | inactive | inactive | inactive | inactive | inactive | inactive
Cc1ncc2n1-c1ccc(Cl)cc1C(c1ccccc1F)=NC2 | inactive | – | inactive | inactive | inactive | inactive | inactive | inactive | inactive | –
